HT1080 IDH1KD tx: HT-1080 IDH1 knockdown cell toxicity (counter line); HT-1080 IDH1 knockdown viability, ATP luminescence, 48 h; Potency, µM (top dose mostly 46.1 µM), inactives show top-dose activity, negative = toxicity, usual class: cytotoxic; hit rate 2% among 360,000;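 also: 0% = DMSO wells and -100% = cell-free medium wells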
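IDH1KD HT-1080 cells, 750/well, RPMI + 5% FBS; compound pinned after 2 h settling; 48 h, 37 °C; CellTiter-Glo luminescence; % activity normalised to DMSO and no-cell wells; curves fitted, classed by r2 and efficacy.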
DT40 TDP1 CPT: DT40-hTDP1 cell growth loss with CPT | hit rate 12% among 420,000 | chicken DT40 Tdp1-/-;hTDP1 cells + 20 nM CPT, ATP luminescence, 48 h | Potency, µM (titrated, usually from 46.2 µM), for inactives: at the highest dose activity change, negative = growth inhibition, hits mostly inhibitors; also: nearly all actives have a fitted effect of over 55% in size
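Cell growth measured by CellTiter-Glo luminescence after a minimum 48 h, 37 C compound exposure with 20 nM CPT in Tdp1-knockout DT40 cells stably expressing hTDP1, seeded 400/well; qHTS titration format.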
DT40 TDP1 no CPT: qHTS for Inhibitors of human tyrosyl-DNA phosphodiesterase 1 (TDP1): qHTS in cells in absence of CPT. AID 686978, 2013. DT40 Tdp1-/- hTDP1 cells, no CPT, ATP luminescence, 48 h. hit rate 15% among 420,000. Potency, µM (top dose mostly 46.2 µM), inactives show at the top dose activity change, negative = growth inhibition, actives largely listed as inhibitors; also: nearly all actives have a fitted effect of over 55% in size
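Stably hTDP1-transfected Tdp1-null chicken DT40 cells were treated with library compounds minus camptothecin and grown for at least 48 hr at 37 °C, after which cellular ATP was quantified by luminescence.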
KB-3-1 cytotox: KB-3-1 parental cell cytotoxicity. AID 1347075. KB-3-1 viability, CellTiter-Glo ATP luminescence, 72 h. Potency, µM (titrated, usually from 46.1 µM), hits mostly cytotoxic. hit rate 1.4% among 400,000; also: nearly all actives have a fitted effect of over 60% in size
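Viability of parental KB-3-1 cells, measured by CellTiter-Glo luminescence, followed a 72 h incubation at 37 °C with pinned compounds in phenol-red-free DMEM containing 10% FBS.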
HT1080-NT tox: kills 2HG-producing HT-1080-NT fibrosarcoma cells; hit rate 1.6% among 360,000; AID 686970; HT-1080-NT fibrosarcoma viability, CellTiter-Glo ATP luminescence, 48 h; Potency, µM (titrated, usually from 46.1 µM), inactives show at the top dose activity, negative = less viability, hits mostly cytotoxic;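 also: NT is the 2HG producing partner of a matched IDH1 knockdown line; 0% = DMSO-treated cells and -100% = media-only wells without cells; nearly all actives have a fitted effect of over 55% in size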
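A 48-hour cytotoxicity screen used HT-1080-NT cells plated 2 hours before compound delivery. ATP-based CellTiter-Glo luminescence measured viability, normalized to DMSO and no-cell controls.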
KB-V1 MDR tox: kills drug-selected multidrug resistant KB-V1 cells; KB-V1 MDR cells viability, CellTiter-Glo, 72 h; Potency, µM (doses to about 46.1 µM), usual class: cytotoxic; hit rate 3.4% among 400,000; also: nearly all actives have a fitted effect of over 60% in size
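Drug-selected KB-V1 cells, grown in DMEM lacking phenol red with 10% FBS, receive compound titrations; after three days at 37 degrees C, surviving cell ATP is quantified by CellTiter-Glo luminescence and responses normalized and curve-fitted.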
Numbers without * were called inactive; i = inactive; ? = inconclusive; / = no result shown; [ ] = dose if it differs, or a comment. Most compounds without a hit are left out; they make up all but 19% or so of the library. Calls follow the shape of the dose curve; as a rule, active = well fitted curve in the direction sought with a large enough effect; inconclusive = small, poorly fitted or top-dose-only effect, or another doubt; inactive = no such curve, though single readings can be large; an effect the other way counts as inactive or inconclusive. Unless noted, % is scaled to controls: 0 for no effect and ±100 for the full control effect; potency is read from the fitted curve at half-maximal effect.

SMILES	HT1080 IDH1KD tx	DT40 TDP1 CPT	DT40 TDP1 no CPT	KB-3-1 cytotox	HT1080-NT tox	KB-V1 MDR tox
Cc1ccccc1CC(=O)Nc1ccc2c(c1)c(=O)n(C)n2-c1ccccc1F	0%	?	-23%	i	-7%	i
Cc1ccc(Cn2c(CO)cnc2SCC(=O)Nc2cccc(F)c2)cc1	/	-16%	-5%	i	/	i
CCn1c2ccccc2nc2cc3c(cc21)c(Cl)c(=O)c1ccccc13	21µM*	8.2µM*	5.8µM*	?	?	i
Cc1ccc(-c2csc(NC(=O)CSc3nc4ccccc4[nH]3)n2)cc1	-21%	21µM*	23µM*	i	0%	i
CCNC(=O)c1cc2c(c(-c3cccc(-c4cc5ccccc5o4)c3)n1)[C@H](CCO)N(C(=O)NC(C)C)C2	?	21µM*	9.2µM*	?	?	?
O=C(N/N=C/c1cc2ccccc2nc1Cl)c1ccncc1	-23%	2.6µM*	4.6µM*	i	-3%	i
Cc1ccc(C)c(-n2c3nc(=O)[nH]c(=O)c-3cc3c(C)nn(-c4ccccc4)c32)c1	/	-2%	10%	i	/	i
CCOC(=O)c1c(CC(C)C)csc1NC(=O)c1ccccc1C(=O)O	0%	-14%	21%	i	0%	i
Cn1cc(C(=O)NC2CCCCC2)c(=O)c2cc(S(=O)(=O)N3CCCC3)ccc21	13%	?	-29%	i	0%	9.2µM*
CCC1CCc2sc(C(=O)NCC(c3ccc(OC)cc3)N3CCOCC3)cc2C1 (stereo not drawn)	-22%	23µM*	13µM*	i	-24%	i
COc1ccc(/C=N/N2CCN(C3c4ccccc4-c4ccccc43)CC2)cc1O	-14%	?	18µM*	?	-18%	?
CCOc1ccccc1Nc1ncnc2ccc(Br)cc12	-12%	?	?	i	-10%	i
COc1cccc(C(C)(O)c2nc(-c3cc4ccccc4o3)cs2)c1 (stereo not drawn)	?	16µM*	23µM*	i	?	?
CCS(=O)(=O)NC(C)C(c1cccs1)N1CCN(c2ccc(F)cc2)CC1 (stereo not drawn)	-4%	?	21µM*	i	-7%	i
Cc1ccc(C)c(CN2C(=O)c3ccccc3S(=O)c3ccc(C(=O)NCc4ccco4)cc32)c1 (stereo not drawn)	/	?	16µM*	i	/	?
COc1ccc(-n2c(SCC(=O)c3ccccc3)nc3c([nH]c4ccccc43)c2=O)cc1	/	-18%	-13%	i	/	i
COc1ccc(OC)c2sc(NC(=O)CCSc3ccccc3)nc12	-21%	-35%	-26%	i	-16%	i
Cc1ccc2c(c1)N(S(=O)(=O)c1cc(-c3onc(C)c3C)ccc1C)CCO2	?	23µM*	9.2µM*	23µM*	?	?
CCCNC(=O)C1(C)CCN(C(=O)COCc2ccccc2)C1 (stereo not drawn)	?	-4%	0%	i	?	i
O=C(NCc1ccccc1Cl)c1ccc(-n2cnc3cccnc32)cc1	/	/	/	i	/	?
CC(=O)N1N=C(c2cccc([N+](=O)[O-])c2)OC1c1ccc(Cl)cc1Cl (stereo not drawn)	0%	-10%	?	i	-10%	21µM*
CC1CCCN(c2ccc(C(=O)Nc3nnc(C4CC4)s3)cc2[N+](=O)[O-])C1 (stereo not drawn)	7%	4%	-1%	i	7%	i
Cc1ccc(CN2CCOc3ccc(C(C)(O)COc4ccccc4)cc3C2)o1 (stereo not drawn)	/	0%[9.04 µM]	-14%	/	/	/
CCN1CCN(C(=O)c2cnn(-c3ncc4c(n3)-c3ccccc3CCC4)c2COC)CC1	/	-10%	-23%	/	/	/
CCOc1ccc(C(c2c(O)cc(C)n(Cc3ccco3)c2=O)N2CCN(c3ccccc3)CC2)cc1 (stereo not drawn)	/	?	?	i	/	i
SMILES	HT1080 IDH1KD tx	DT40 TDP1 CPT	DT40 TDP1 no CPT	KB-3-1 cytotox	HT1080-NT tox	KB-V1 MDR tox
N#Cc1nc(N2CCCCC2)nc(N(c2ccccc2)c2ccccc2)n1	/	11µM*	13µM*	i	/	i
CCCCn1c(N)c(N(C)C(=O)c2cn(-c3ccccc3)nc2-c2ccccc2)c(=O)[nH]c1=O	7%	-18%	-1%	i	6%[9.24 µM]	?
FC(F)Oc1ccc(-n2cc(-c3ccc(Cl)cc3)[n+]3c2CCCCC3)cc1	-7%	4.6µM*	4.6µM*	?	0%	i
O=C(Nc1cccnc1)C1Cc2c(-c3ccccc3Oc3ccccc3)ccnc2O1 (stereo not drawn)	?	?	23µM*	i	?	i
S=C(NCc1ccc(Cl)cc1)Nc1ccncc1	-19%	8.2µM*	?	?	?	i
COC(=O)c1c(NC(=O)COc2ccc(C(C)C)cc2)sc2c1CCCC2	/	?	23µM*	i	/	i
Cc1ccc(NC(=O)CCn2nc(C)c(S(=O)(=O)N3CCCCC3)c2C)cc1Cl	/	?	16µM*	/	/	/
Nc1nonc1C(=O)NCCNCc1cc(Br)ccc1OCc1ccc(F)cc1	-22%	10µM*	10µM*	11µM*	-8%	?
CC1CCCC(C)N1C(=O)Cn1cc(/C=C2/C(=O)Nc3ccccc32)c2ccccc21 (stereo not drawn)	?	18µM*	21µM*	i	?	i
Cc1ccc(NC(=O)CCc2ccccc2)cc1S(=O)(=O)N1CCOCC1	-1%	-29%	?	i	-3%	?
O=C(Cc1ccc2c(c1)OCCO2)Nc1cc(Cl)ccc1N1CCOCC1	1%	16µM*	?	i	-9%	i
COCCCN1C(=O)C(CC(=O)NCc2cccc3ccccc23)CC(C(=O)N2CCOCC2)=C1C (stereo not drawn)	20%	12%	3%	i	18%	i
CCOc1ccc2[nH]c(=O)c(C(c3nnnn3Cc3ccco3)N3CCCC(C)C3)cc2c1 (stereo not drawn)	1%	?	-26%	i	-3%	i
Cn1nc(C(=O)NNC(=O)CCc2ccccc2Cl)c2ccccc2c1=O	5%	-3%	2%	i	5%	i
CCc1ccc(OCCCC(=O)NCc2ccccc2)cc1	?	29µM*	21µM*	?	?	?
